In PubChem BioAssay:
Calls of active or inactive are those of the source.

What was measured:
[1] = test system: PRMT1 (protein arginine N-methyltransferase 1); experiment: small molecules binding arginine methyltransferase PRMT1 – biochemical, small-molecule microarray, 635 nm fluorescence, primary screen (AID 1088); settings: higher = more signal;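 also: binding of Prmt1 protein to compounds spotted on small-molecule microarray slides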
[2] = growth effects on S. cerevisiae YJM789 – YJM789 clinical isolate, OD600, 24 h, basal, primary screen (AID 1089); settings: higher = more signal, called active from +8 up or from −8 down;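 also: growth of clinical yeast isolate S. cerevisiae YJM 789 seeded 1000 cells per well; test concentration not given here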
[3] = S. pombe growth modifiers, basal conditions – strain 972, OD600, 24 h, no modulator, primary screen (AID 1090);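 also: basal condition with compound alone and no growth modifier present; test concentration not given here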; settings: S. pombe 972 growth, higher = more signal, called active from +8 up or from −8 down
[4] = budding yeast growth modifiers under rapamycin – strain BY4716, OD600, 96 h, primary screen (AID 1091); also: test concentration not given here; settings: S. cerevisiae BY4716 + rapamycin, higher = more signal, called active from +8 up or from −8 down
[5] = target: Torsin-1A-interacting protein 2 (Homo sapiens) (UniProt Q8NFQ8); experiment: small molecules binding lysate-expressed LULL1 – cell lysate, human LULL1 lysate, 635/667 nm fluorescence, primary screen (AID 1092); settings: small-molecule microarray, hLULL1 lysate binding, 635 nm fluorescence; higher = more signal;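 also: probe is lysate of COS7 cells overexpressing human LULL1; score merges per-feature 667 nm fluorescence with signal-to-noise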
[6] = optical density change of DRC41 E. coli – strain DRC41, OD650, 24 h, E. coli filamentation project, primary screen (AID 1093);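 also: MC1000 strain lacking acrAB efflux and sulA so SOS filamentation is blocked; test concentration not given here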; settings: E. coli DRC41 growth, higher = more signal, called active from +8 up or from −8 down
[7] = probe aLefty2 binding to arrayed compounds – biochemical, biotinylated probe, 635/667 nm fluorescence, primary screen (AID 1094); settings: small-molecule microarray, higher = more signal;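 also: score merges spot fluorescence near 667 nm with spot signal-to-noise ratio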
[8] = test system: Noggin (protein binding on small-molecule microarray); experiment: small molecules binding Noggin protein – biochemical, 635/667 nm fluorescence, primary screen (AID 1095); settings: 635 nm fluorescence, higher = more signal;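 also: score merges 667 nm feature fluorescence with signal to noise over triplicate slides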
[9] = target: Neurogenic locus notch homolog protein 3 (Homo sapiens) (UniProt Q9UM47); experiment: small molecules binding NOTCH3 protein – biochemical, 635/667 nm fluorescence, primary screen (AID 1096); settings: small-molecule microarray, 635 nm fluorescence, higher = more signal
[10] = probe aEGFR binding to arrayed compounds – biochemical, biotinylated probe, 635/667 nm fluorescence, primary screen (AID 1097); settings: small-molecule microarray, higher = more signal;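 also: probe is a biotinylated anti-EGFR antibody binding compounds printed on slides; score combines fluorescence near 667 nm and signal to noise of each spot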
[11] = test system: Plasmodium falciparum Sir2 (PF13_0152, Sir2A); experiment: Plasmodium falciparum Sir2A binding compounds – biochemical, small-molecule microarray, 635 nm fluorescence, primary screen (AID 1098); settings: fluorescence 635 nm, higher = more signal;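 also: score merges spot fluorescence intensity with its signal-to-noise ratio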
[12] = probe aDKK1 binding to arrayed compounds – biochemical, biotinylated probe, 635/667 nm fluorescence, primary screen (AID 1099); settings: small-molecule microarray, higher = more signal;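 also: score merges 667nm spot fluorescence with signal to noise across triplicate slides; reference of the scale not given here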
[13] = probe aCHRDL2 binding to arrayed compounds – biochemical, biotinylated probe, 635/667 nm fluorescence, primary screen (AID 1100); settings: small-molecule microarray, higher = more signal
[14] = change in splice reporter luminescence, either direction, cell-based, HEK293, spliceosome inhibition project, primary screen (AID 1101); settings: HEK293 splicing luciferase reporter, 24 h, higher = more signal, called active from +8 up or from −8 down;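 also: HEK293 cells carrying a splicing-competent luciferase reporter gene; test concentration not given here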
[15] = target: Fibroblast growth factor 10 (Homo sapiens) (UniProt O15520); experiment: compounds binding fibroblast growth factor 10 – biochemical, small-molecule microarray, 635 nm fluorescence, primary screen (AID 1102); settings: FGF10 binding, fluorescence 635 nm, higher = more signal
[16] = test system: glycogen synthase kinase-3 (GSK3A per assay name; protocol says GSK3B); experiment: compounds binding glycogen synthase kinase-3 – biochemical, small-molecule microarray, 635 nm fluorescence, GSK3A, primary screen (AID 1103); settings: fluorescence 635 nm, higher = more signal; also: the record names both GSK3A and GSK3B
[17] = target: Epidermal growth factor receptor (Homo sapiens) (UniProt P00533); experiment: compounds binding epidermal growth factor receptor – biochemical, small-molecule microarray, 635 nm fluorescence, primary screen (AID 1104); settings: EGFR binding, higher = more signal;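 also: score merges 667 nm emission intensity with spot signal to noise over triplicate slides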
[18] = target: Follistatin-related protein 3 (Homo sapiens) (UniProt O95633); experiment: compounds binding follistatin-related protein 3 – biochemical, small-molecule microarray, 635 nm fluorescence, primary screen (AID 1105); settings: FSTL3 binding, higher = more signal;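 also: score merges emission near 667 nm and signal to noise per printed spot across three slides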
[19] = target: Dickkopf-related protein 1 (Homo sapiens) (UniProt O94907); experiment: small molecules binding DKK1 protein – biochemical, small-molecule microarray, 635 nm fluorescence scan, primary screen (AID 1106); settings: higher = more signal;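 also: score merges emission near 667 nm with signal to noise over three replicate slides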
[20] = test system: Inhibin beta A chain (activin A); experiment: small molecules binding activin A – biochemical, small-molecule microarray, 635 nm fluorescence scan, primary screen (AID 1107); settings: INHBA, higher = more signal;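 also: mouse activin A protein probed at 4.33 µg/mL on printed slides; score merges bound-protein fluorescence near 667 nm with spot signal-to-noise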

Epidermal growth factor receptor (Homo sapiens), sequence (P00533 whole entry, looked up): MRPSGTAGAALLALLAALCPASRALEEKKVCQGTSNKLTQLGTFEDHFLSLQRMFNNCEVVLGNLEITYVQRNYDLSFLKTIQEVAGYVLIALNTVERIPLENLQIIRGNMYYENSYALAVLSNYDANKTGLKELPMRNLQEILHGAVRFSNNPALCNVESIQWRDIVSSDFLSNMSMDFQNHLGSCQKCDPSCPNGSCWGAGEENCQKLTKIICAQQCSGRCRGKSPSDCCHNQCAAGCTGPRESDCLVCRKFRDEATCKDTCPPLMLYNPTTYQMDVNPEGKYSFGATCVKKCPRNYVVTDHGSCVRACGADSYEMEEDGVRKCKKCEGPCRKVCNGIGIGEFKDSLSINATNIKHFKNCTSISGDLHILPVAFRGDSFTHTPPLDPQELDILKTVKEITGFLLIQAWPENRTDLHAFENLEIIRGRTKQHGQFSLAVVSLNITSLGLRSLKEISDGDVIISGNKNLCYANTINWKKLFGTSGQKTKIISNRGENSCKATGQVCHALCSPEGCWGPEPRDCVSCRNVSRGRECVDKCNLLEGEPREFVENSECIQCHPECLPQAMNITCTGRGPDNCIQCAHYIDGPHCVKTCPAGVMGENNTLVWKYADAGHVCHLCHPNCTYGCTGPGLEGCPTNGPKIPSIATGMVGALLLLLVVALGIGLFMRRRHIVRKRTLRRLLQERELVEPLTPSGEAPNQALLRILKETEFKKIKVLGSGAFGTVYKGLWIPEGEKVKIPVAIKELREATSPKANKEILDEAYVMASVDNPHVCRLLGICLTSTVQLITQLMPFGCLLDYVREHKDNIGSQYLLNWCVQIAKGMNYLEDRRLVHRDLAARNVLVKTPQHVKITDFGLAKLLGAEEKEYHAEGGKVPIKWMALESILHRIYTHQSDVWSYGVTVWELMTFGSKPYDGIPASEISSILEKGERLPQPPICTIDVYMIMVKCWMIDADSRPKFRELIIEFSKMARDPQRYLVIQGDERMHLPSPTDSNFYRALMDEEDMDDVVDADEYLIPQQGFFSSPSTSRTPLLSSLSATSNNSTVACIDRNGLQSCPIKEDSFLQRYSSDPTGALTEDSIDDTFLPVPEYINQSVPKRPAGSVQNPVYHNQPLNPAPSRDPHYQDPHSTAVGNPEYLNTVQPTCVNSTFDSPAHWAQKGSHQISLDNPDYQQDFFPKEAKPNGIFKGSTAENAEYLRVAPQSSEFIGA
Follistatin-related protein 3 (Homo sapiens), sequence (O95633 whole entry, looked up): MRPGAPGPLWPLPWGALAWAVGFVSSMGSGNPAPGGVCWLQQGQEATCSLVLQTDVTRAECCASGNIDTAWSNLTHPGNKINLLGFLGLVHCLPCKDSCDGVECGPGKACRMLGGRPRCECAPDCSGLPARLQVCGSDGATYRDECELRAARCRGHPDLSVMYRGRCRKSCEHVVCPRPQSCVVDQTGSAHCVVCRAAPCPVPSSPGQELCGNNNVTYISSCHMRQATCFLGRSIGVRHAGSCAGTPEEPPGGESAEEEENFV
Torsin-1A-interacting protein 2 (Homo sapiens), sequence (Q8NFQ8 whole entry, looked up): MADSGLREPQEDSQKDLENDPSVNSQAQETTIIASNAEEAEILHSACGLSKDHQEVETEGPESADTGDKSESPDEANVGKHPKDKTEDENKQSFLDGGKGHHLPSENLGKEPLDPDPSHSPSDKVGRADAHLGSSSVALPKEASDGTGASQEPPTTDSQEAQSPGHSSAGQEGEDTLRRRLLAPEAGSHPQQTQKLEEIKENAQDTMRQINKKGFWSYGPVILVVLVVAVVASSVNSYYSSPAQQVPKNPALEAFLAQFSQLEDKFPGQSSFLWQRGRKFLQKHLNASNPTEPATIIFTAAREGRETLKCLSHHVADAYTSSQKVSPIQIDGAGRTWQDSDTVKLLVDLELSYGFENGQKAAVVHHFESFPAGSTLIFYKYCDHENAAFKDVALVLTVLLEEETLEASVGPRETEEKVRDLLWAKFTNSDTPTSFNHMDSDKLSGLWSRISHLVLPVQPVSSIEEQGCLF
Fibroblast growth factor 10 (Homo sapiens), sequence (O15520 whole entry, looked up): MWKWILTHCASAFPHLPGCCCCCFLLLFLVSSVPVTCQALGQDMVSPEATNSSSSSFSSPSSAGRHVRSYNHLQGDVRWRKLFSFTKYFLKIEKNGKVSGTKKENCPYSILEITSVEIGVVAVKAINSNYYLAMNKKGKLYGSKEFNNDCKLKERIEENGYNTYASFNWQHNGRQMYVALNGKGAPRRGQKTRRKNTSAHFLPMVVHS
Neurogenic locus notch homolog protein 3 (Homo sapiens), sequence (Q9UM47 whole entry, looked up): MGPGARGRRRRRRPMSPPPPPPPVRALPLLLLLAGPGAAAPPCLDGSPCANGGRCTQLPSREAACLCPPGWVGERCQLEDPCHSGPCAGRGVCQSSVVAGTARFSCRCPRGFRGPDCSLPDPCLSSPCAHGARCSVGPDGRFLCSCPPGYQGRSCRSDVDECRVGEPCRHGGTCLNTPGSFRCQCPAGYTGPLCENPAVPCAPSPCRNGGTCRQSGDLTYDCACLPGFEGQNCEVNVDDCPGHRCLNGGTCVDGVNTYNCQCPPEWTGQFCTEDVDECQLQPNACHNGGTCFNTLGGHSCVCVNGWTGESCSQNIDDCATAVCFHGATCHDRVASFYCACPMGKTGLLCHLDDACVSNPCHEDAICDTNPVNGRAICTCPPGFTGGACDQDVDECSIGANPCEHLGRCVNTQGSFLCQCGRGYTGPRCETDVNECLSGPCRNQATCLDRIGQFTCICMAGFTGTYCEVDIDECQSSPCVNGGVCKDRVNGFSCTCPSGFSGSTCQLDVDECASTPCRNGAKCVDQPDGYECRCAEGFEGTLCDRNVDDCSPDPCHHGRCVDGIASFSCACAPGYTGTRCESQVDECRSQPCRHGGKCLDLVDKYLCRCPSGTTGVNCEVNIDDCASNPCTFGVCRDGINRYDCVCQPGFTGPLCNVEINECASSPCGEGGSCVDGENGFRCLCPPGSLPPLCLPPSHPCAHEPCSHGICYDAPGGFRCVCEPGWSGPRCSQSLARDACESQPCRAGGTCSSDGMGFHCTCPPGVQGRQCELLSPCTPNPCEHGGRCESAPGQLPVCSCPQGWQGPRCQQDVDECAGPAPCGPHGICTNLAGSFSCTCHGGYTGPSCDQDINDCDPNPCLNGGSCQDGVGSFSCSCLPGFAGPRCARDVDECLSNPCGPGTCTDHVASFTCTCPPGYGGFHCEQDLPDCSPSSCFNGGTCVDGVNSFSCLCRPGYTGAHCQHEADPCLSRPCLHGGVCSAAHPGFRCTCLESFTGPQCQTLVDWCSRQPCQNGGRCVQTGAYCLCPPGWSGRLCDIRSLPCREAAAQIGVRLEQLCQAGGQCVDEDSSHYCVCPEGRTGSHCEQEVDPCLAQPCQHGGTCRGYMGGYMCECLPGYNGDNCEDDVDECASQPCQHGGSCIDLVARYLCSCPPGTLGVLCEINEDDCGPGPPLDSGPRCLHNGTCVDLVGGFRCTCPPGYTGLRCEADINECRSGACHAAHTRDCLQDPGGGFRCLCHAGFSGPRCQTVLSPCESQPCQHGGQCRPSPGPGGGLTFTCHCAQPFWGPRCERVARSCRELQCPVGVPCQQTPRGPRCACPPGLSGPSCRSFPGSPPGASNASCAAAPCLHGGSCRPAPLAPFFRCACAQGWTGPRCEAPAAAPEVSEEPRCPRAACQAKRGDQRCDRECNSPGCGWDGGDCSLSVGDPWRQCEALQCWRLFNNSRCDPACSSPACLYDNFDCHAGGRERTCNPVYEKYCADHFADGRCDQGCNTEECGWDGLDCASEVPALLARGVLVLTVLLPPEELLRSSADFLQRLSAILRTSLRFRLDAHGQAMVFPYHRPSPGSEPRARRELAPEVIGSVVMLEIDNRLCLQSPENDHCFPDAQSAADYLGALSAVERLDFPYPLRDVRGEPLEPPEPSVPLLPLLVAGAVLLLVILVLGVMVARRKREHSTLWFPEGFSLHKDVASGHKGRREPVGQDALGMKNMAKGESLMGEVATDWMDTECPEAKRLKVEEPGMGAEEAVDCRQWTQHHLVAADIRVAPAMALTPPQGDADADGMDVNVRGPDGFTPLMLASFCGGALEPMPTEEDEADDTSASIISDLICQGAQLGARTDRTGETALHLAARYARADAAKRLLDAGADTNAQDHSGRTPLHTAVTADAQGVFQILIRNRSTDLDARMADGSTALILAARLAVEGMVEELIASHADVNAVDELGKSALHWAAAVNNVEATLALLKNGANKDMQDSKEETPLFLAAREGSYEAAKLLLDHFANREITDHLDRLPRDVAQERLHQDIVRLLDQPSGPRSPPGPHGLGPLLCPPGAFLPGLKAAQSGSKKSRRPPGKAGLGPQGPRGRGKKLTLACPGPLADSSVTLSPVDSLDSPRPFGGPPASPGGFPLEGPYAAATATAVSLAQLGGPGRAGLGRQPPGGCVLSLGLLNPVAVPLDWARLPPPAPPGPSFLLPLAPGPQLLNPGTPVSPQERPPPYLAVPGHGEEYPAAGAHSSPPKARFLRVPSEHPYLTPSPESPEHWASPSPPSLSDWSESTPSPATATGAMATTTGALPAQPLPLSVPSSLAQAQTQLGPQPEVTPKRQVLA
Dickkopf-related protein 1 (Homo sapiens), sequence (O94907 whole entry, looked up): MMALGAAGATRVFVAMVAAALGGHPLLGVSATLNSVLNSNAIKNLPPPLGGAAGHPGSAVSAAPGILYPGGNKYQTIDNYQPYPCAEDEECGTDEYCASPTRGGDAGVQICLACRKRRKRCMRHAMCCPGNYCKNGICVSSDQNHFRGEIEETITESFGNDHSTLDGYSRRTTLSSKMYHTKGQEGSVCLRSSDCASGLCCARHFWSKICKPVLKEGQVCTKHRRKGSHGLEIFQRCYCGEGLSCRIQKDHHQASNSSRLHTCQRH

Structure (SMILES) | composite z-score [1] | z-score [2] | z-score [3] | z-score [4] | composite z-score [5] | z-score [6] | composite z-score [7] | composite z-score [8] | composite z-score [9] | composite z-score [10] | composite z-score [11] | composite z-score [12] | composite z-score [13] | z-score [14] | composite z-score [15] | composite z-score [16] | composite z-score [17] | composite z-score [18] | composite z-score [19] | composite z-score [20]
CC(=O)OC[C@H]1O[C@@H](ON=C(C)CCC(=O)OC[C@H]2O[C@H](C#Cc3ccccc3)C=C[C@@H]2Oc2ccc(C)cc2)[C@H](OC(C)=O)[C@@H](OC(C)=O)[C@@H]1OC(C)=O | 1.54 | 0.82 (inactive) | 0.882 (inactive) | -0.211 (inactive) | 2.3 | 0.142 (inactive) | -0.122 | 1.36 | 0.936 | -0.0455 | 0.888 | -0.148 | -0.561 | -0.188 (inactive) | 0.782 | 1.11 | 0.603 | 0.786 | 0.911 | -0.0231
CC(C)CN1CCc2nc(-c3ccccc3)c3c(c2C1)CO[C@@H](C)C3 | 1.42 | -0.319 (inactive) | 0.218 (inactive) | -0.0674 (inactive) | 1.71 | 0.801 (inactive) | -0.145 | 1.5 | 1.08 | 0.0914 | 0.639 | 0.264 | -0.291 | 0.185 (inactive) | 0.929 | 1.16 | 0.383 | 1.05 | 0.512 | 0.0576
CO[C@@H]1COC(=O)CC=C[C@H](C)[C@H](OC)COC(=O)[C@@H]2CCCN2C(=O)CC=C[C@H]1C | 0.684 | 0.0396 (inactive) | -0.719 (inactive) | -0.249 (inactive) | -0.722 | 0.127 (inactive) | -0.225 | 1.78 | -0.128 | 0.153 | 0.811 | -0.48 | -1.38 | -0.127 (inactive) | 0.487 | 0.562 | 1.15 | 1.25 | 1.52 | 1.14
CCOC(=O)[C@H](Cc1ccccc1)NC(=O)CCC1CC(OC(=O)NCc2cccc3ccccc23)CC2(CCCC(COC(=O)NCCOc3ccccc3)O2)O1 (stereo not given in full) | 1.57 | -0.851 (inactive) | -0.421 (inactive) | -0.792 (inactive) | 3.18 | -0.325 (inactive) | -0.122 | 0.734 | 1.12 | -0.0828 | 1.2 | -0.351 | -0.477 | -1.82 (inactive) | 0.441 | 0.974 | 0.575 | 0.579 | 0.504 | 0.011
CCOC(=O)CCN1C(=O)[C@H]2[C@H]3[C@H](O)[C@H](O)CC(=O)[C@@H]3CC[C@H]2C1=O | 0.58 | -0.0366 (inactive) | -0.267 (inactive) | -0.0766 (inactive) | 0.846 | -0.353 (inactive) | -0.198 | 0.589 | 0.738 | 0.0004 | 0.414 | -0.0674 | -0.834 | 0.283 (inactive) | 1.1 | 0.917 | 0.591 | 1.15 | 0.935 | -0.37
